Measured values published in PubChem BioAssay AID1159580 (chemical genetic matrix, 2015).
“And” between values parts separate entries of the source, which are not always exact repeats. Equal entries are not always repeated. The whole screen tested about 5,500 compounds, of which about 2,000 (36%) were called active. Roughly 18% stayed inconclusive and do not appear here. Cut-off read from the data, not from the text of the source: active = normalized growth mostly below about 0.91 (no sharp cut-off); inconclusive = no clear call, values can overlap the other calls; inactive = mostly above about 0.92. The list shows a part of the results.

Test: chemical genetic growth profiling, strain panel (AID 1159580);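 note: tested at 20 µM; growth read once vehicle control cultures reached saturation at 30 °C; 1 = growth at the plate median or of vehicle wells; lower values mean less growth of the strain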
Details: S. cerevisiae deletion strains, growth OD

Measured: normalized growth

Cc1ccccc1N1C(=O)c2cc(S(N)(=O)=O)c(Cl)cc2NC1C (stereo not drawn)
inactive: locus YAL013W, strain DEP1, hits give low values 0.989 | locus YAL021C, strain ccr4, hits give low values 1 | locus YAL026C, strain drs2, hits give low values 0.983 | locus YAL030W, strain snc1, hits give low values 0.991 | locus YBL061C, strain skt5, hits give low values 0.987 | locus YBR009C, strain hhf1, hits give low values 1 | locus YBR021W, strain FUR4, hits give low values 0.968 | locus YBR023C, strain chs3, hits give low values 0.989 | locus YBR171W, strain sec66, hits give low values 0.963 | locus YBR229C, strain ROT2, hits give low values 0.982 | locus YBR231C, strain swc5, hits give low values 0.987 | locus YBR279W, strain paf1, hits give low values 0.996 | locus YCL011C, strain gbp2, hits give low values 0.997 | locus YCL016C, strain dcc1, hits give low values 1.03 | locus YCL029C, strain bik1, hits give low values 0.979 | locus YCL069W, strain vba3, hits give low values 0.996 | locus YCR088W, strain abp1, hits give low values 0.978 | locus YDL005C, strain med2, hits give low values 0.96 | locus YDL035C, strain GPR1, hits give low values 1.01 | locus YDL040C, strain nat1, hits give low values 0.986 | locus YDL074C, strain BRE1, hits give low values 1.02 | locus YDL101C, strain DUN1, hits give low values 0.985 | locus YDL134C, strain PPH21, hits give low values 0.983 | locus YDL185W, strain tfp1, hits give low values 0.984 | locus YDL192W, strain arf1, hits give low values 0.98 | locus YDR001C, strain nth1, hits give low values 0.957 | locus YDR069C, strain doa4, hits give low values 0.96 | locus YDR101C, strain arx1, hits give low values 0.994 | locus YDR137W, strain rgp1, hits give low values 1 | locus YDR159W, strain sac3, hits give low values 0.973 | locus YDR162C, strain NBP2, hits give low values 0.994 | locus YDR195W, strain ref2 0.944 | locus YDR297W, strain sur2, hits give low values 1 | locus YDR318W, strain mcm21, hits give low values 0.99 | locus YDR334W, strain swr1, hits give low values 0.918 | locus YDR335W, strain msn5, hits give low values 0.973 | locus YDR388W, hits give low values 0.994 | locus YDR392W, strain spt3, hits give low values 1.01 | locus YDR502C, strain sam2, hits give low values 0.983 | locus YEL003W, strain gim4, hits give low values 0.978 | locus YEL037C, strain rad23, hits give low values 0.978 | locus YEL061C, strain CIN8 (second series), hits give low values 0.985 | locus YEL061C, strain CIN8, hits give low values 0.993 | locus YER015W, strain faa2, hits give low values 0.986 | locus YER016W, strain bim1, hits give low values 0.998 | locus YER110C, hits give low values 0.976 | locus YER111C, strain swi4, hits give low values 0.987 | locus YER155C, strain BEM2 (second series), hits give low values 0.99 | locus YER155C, strain BEM2, hits give low values 0.981 | locus YER167W, strain BCK2, hits give low values 0.981 | locus YFR010W, strain ubp6, hits give low values 0.968 | locus YGL078C, strain dbp3, hits give low values 0.981 | locus YGL086W, strain mad1, hits give low values 1.01 | locus YGL167C, strain pmr1, hits give low values 0.996 | locus YGL173C, strain kem1, hits give low values 1.01 | locus YGL227W, strain vid30, hits give low values 0.972 | locus YGL240W, strain doc1, hits give low values 0.995 | locus YGL248W, strain PDE1, hits give low values 1 | locus YGL253W, strain hxk2, hits give low values 0.972 | locus YGR135W, strain pre9, hits give low values 0.986 | locus YGR229C, strain SMI1, hits give low values 0.982 | locus YGR252W, strain gcn5, hits give low values 0.991 | locus YHR013C, strain ard1, hits give low values 1.02 | locus YHR027C, strain rpn1, hits give low values 0.991 | locus YHR030C, strain SLT2, hits give low values 0.987 and 0.961 | locus YHR079C, strain IRE1 (second series), hits give low values 0.997 | locus YHR079C, strain IRE1, hits give low values 0.966 | locus YHR094C, strain hxt1, hits give low values 0.99 | locus YHR129C, strain ARP1, hits give low values 0.988 | locus YHR142W, strain chs7, hits give low values 0.969 | locus YHR200W, strain rpn10, hits give low values 0.982 | locus YIL066C, strain RNR3, hits give low values 1.01 | locus YIL073C, strain SPO22, hits give low values 1.03 | locus YIL125W, strain kgd1, hits give low values 0.991 | locus YIR030C, strain dcg1, hits give low values 0.987 | locus YJL092W, strain hpr5, hits give low values 0.992 | locus YJL095W, strain BCK1 (second series), hits give low values 0.956 | locus YJL095W, strain BCK1, hits give low values 1.03 and 0.975 | locus YJL115W, strain asf1, hits give low values 0.965 | locus YJL129C, strain trk1, hits give low values 0.941 | locus YJL134W, strain LCB3, hits give low values 0.986 | locus YJL154C, strain vps35, hits give low values 0.961 | locus YJL164C, strain tpk1, hits give low values 1.03 | locus YJL166W, strain qcr8, hits give low values 0.978 | locus YJL168C, strain set2, hits give low values 0.992 | locus YJL187C, strain SWE1 (second series), hits give low values 1 | locus YJR043C, strain POL32, hits give low values 0.994 | locus YJR066W, strain TOR1, hits give low values 0.923
